Test results: PubChem BioAssay AID1903 (Southern Research Specialized Biocontainment Screening …, 2009)
Several values for one entry are separate records, joined by “and”; a condition that tells them apart may be missing. Equal entries are not always repeated. Hit rate of the full screen: of about 310,000 compounds, about 1,200 (0.39%) were called active. How the calls were made is not given here. Not all results are given here. Entries with a potency or affinity are not part of this list.

The compounds below were run against Large T antigen (Simian virus 40) (UniProt P03070) (assay: TAg ATPase/helicase activity blockers – biochemical (AID 1903)). Details: SV40 large T antigen ATPase/helicase inhibition assay; at 20 µM; active compounds read high.
Large T antigen (Simian virus 40), sequence (P03070 whole entry, looked up): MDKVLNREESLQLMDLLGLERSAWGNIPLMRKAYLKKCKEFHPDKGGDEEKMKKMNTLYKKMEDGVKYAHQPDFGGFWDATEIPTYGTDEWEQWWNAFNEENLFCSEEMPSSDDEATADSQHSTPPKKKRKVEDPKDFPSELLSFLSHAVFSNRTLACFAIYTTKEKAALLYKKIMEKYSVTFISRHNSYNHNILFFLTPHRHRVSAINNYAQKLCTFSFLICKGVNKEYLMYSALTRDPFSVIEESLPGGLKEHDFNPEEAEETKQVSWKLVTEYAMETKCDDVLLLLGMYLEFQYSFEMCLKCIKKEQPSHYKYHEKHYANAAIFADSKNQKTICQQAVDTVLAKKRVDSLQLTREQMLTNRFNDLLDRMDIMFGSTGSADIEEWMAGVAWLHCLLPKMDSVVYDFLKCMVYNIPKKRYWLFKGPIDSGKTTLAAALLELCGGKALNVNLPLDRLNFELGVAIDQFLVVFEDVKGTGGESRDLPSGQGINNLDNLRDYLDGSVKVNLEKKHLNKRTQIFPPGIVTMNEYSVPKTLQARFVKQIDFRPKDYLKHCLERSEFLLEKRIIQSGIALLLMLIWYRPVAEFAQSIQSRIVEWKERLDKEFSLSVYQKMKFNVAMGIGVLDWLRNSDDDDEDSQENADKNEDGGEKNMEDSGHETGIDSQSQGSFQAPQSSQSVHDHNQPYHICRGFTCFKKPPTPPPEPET

inhibition, inactive:
O=C(O)c1ccc(C(=O)C(=O)c2ccccc2)cc1 13.3%
Nc1ccc(C(=O)O)cc1 4.17% and 15.4% and 26%
Cc1cc(NC(=O)CCC(=O)N(Cc2ccccc2)C(C(=O)NC2CCCC2)c2ccco2)no1 (stereo not drawn) 10.2%
O=C(CS(=O)CC(=O)Nc1ccccc1-c1ccccc1)Nc1ccc(F)cc1 (stereo not drawn) 6.05%
Cc1ccc(Cn2c(=O)c3ccccc3n3c(CCC(=O)NCCN4CCOCC4)nnc23)cc1 3.95%
COc1cc(/C=C(\C#N)c2ccccn2)ccc1OCc1ccc(Cl)cc1 12.1%
COc1cc(/C=C(\C#N)c2ccccn2)ccc1OCc1ccccc1 4.85%
Cn1c(/C(C#N)=C/c2ccc(O)cc2)nc2ccccc21 9.77%
Cn1c(/C(C#N)=C/c2cccc(O)c2)nc2ccccc21 12.6%
O=C(C1CCN(S(=O)(=O)c2cccnc2)CC1)N1CCN(c2cccc(Cl)c2)CC1 3.44%
Cc1ccc2c(NC(=O)C3CC3)c(C)ccc2n1 13.3%
O=C(CCNC(=O)N1CC(=O)Nc2ccccc21)NCc1cccc(Cl)c1 8.76%
CCC(Sc1ccccc1C(=O)O)C(=O)O (stereo not drawn) 1.42%
O=C(O)c1ccccc1SSc1ccccc1C(=O)O 1.77%
CCOC(=O)C1CCN(C(=O)COc2cccc(C)c2)CC1 4.64%
CCCCn1c(N)c(N(CC(C)C)C(=O)CSc2n[nH]c(-c3ccc(C)cc3)n2)c(=O)[nH]c1=O 13%
CCOC(=O)c1sc(NC(=O)c2cc3ccccc3o2)nc1C -6.17%
CCC(=O)Nc1ccc(N2CCCCC2)c(C(=O)Nc2ccccc2C)c1 0.82%
Cc1ccccc1C(=O)Nc1ccccc1N1CCCCC1 -0.09%
CCOC(=O)c1c(C)c(C(=O)Nc2ccc3c(c2)OCCO3)c(C)n1CC 0.47%
Cc1ccc(NC(N)=S)cc1 8.99%
CCCCOC(=O)Nc1ccc(C(=O)OC)cc1 6.13%
CCOC(=O)c1c(C)c(C(=O)Nc2ccccc2)c(C)n1CC 10.4%
CCCCOC(=O)Nc1ccc(C(N)=O)cc1 12.3%
Cc1ccc(NC(=S)c2ccc(N(C)C)cc2)cc1 -10.2%
COC(=O)C1=CN(Cc2ccccc2)C=C(C(=O)OC)C1c1ccc(OC)c(OC)c1 7.64%
Cc1ccc(N(C(=O)CNC(=O)c2ccco2)C(C(=O)NC2CCCCC2)c2ccncc2)c(C)c1 (stereo not drawn) 23.9%
COC(=O)c1c(-c2ccc(F)cc2)csc1NC(=O)C1CCCO1 (stereo not drawn) 12%
COc1ccc(-c2cc(=O)oc3cc(O)ccc23)cc1 7.73%
COc1ccc(-c2cc(=O)oc3c(C)c(O)ccc23)cc1 6.62%
O=C(Nc1cccc2cccnc12)c1ccccc1Cl 1.03%
COc1ccc(N2CSC3=C(C#N)C(c4cc(OC)ccc4OC)CC(=O)N3C2)c(OC)c1 (stereo not drawn) 34.1%
CCc1ccccc1N1CSC2=C(C#N)C(c3cc(OC)c(OC)cc3OC)CC(=O)N2C1 (stereo not drawn) 16.6%
COc1ccc(N2CSC3=C(C#N)C(c4cc(OC)c(OC)cc4OC)CC(=O)N3C2)c(OC)c1 (stereo not drawn) 61.9%
COc1cc(C2CC(=O)N3CN(c4ccccc4C)CSC3=C2C#N)cc(OC)c1OC (stereo not drawn) -11.8%
COc1ccc(OC)c(C2CC(=O)N3CN(c4cccc(Cl)c4C)CSC3=C2C#N)c1 (stereo not drawn) 45.4%
COc1ccc(C2CC(=O)N3CN(c4ccc(C)c(Cl)c4)CSC3=C2C#N)cc1OC (stereo not drawn) 36.9% and 28.8%
CC(C)C[C@H](NC(=O)c1nc[nH]c1C(=O)NCc1ccc(CNC(=O)OC(C)(C)C)cc1)C(=O)OC(C)(C)C 1.84%
CCOc1cc2[nH]c(=O)n(Cc3ccccc3)c(=O)c2cc1OCC 3.82%
Cc1cc(C)c(C#N)c(N)n1 20.5%
COc1ccc(S(=O)(=O)N(CCc2ccccc2)CC(=O)NCCCO)cc1 6.27%
CN(C)S(=O)(=O)c1ccc(C(=O)Nc2ccn(C)n2)cc1 4.29%
CS(=O)(=O)N(CC(=O)N1CCC(C(N)=O)CC1)Cc1ccc(Cl)c(Cl)c1 6.63%
COc1ccccc1Nc1nc(N)nc(CN2CCN(Cc3ccc4c(c3)OCO4)CC2)n1 11.3%
CC(SCC(=O)NC12CC3CC(CC(C3)C1)C2)C(=O)O (stereo not drawn) 9.37%
Cc1ccc(-c2cc(C(F)(F)F)n3ncc(C(=O)N4CCN(C)CC4)c3n2)cc1 -2.21%
CC(=C\c1ccccc1)/C=C1/SC(=S)N(C(C(=O)O)C(C)C)C1=O (stereo not drawn) 18.4%
O=C(O)CC(C(=O)O)N1C(=O)/C(=C/C=C/c2ccco2)SC1=S (stereo not drawn) 53.1%
CC(/C=C1\SC(=S)N(C(C(=O)O)C(C)C)C1=O)=C\c1ccccc1 (stereo not drawn) 15.2%
O=C(O)C(Cc1ccccc1)N1C(=O)/C(=C/c2ccccc2)SC1=S (stereo not drawn) 16%
CCc1ccc2c(CN3CCOCC3)cc(=O)oc2c1 3.81%
COc1ccc(NC(=O)c2cc(-c3ccccc3)on2)cc1OC 6.07%
Cn1c(Oc2ccc(Cl)c3cccnc23)nc2c1c(=O)n(Cc1ccccc1Cl)c(=O)n2C 5.38%
CCCC(C(=O)NC1CCCC1)N(CCN(CC)CC)C(=O)c1snc(C(N)=O)c1N (stereo not drawn) 7.08%
CCC1CCCCN1S(=O)(=O)c1ccc(NC(=O)c2ccncc2)cc1 (stereo not drawn) -1.25%
CCS(=O)(=O)c1ncc(Cl)c(C(=O)Nc2ccc(C)cc2)n1 7.02%
CC1CCCN(S(=O)(=O)c2ccc(NC(=O)CNC3CCCC3)cc2)C1 (stereo not drawn) 4.39%
CCC1CCCCN1S(=O)(=O)c1ccc(NC(=O)c2cccnc2)cc1 (stereo not drawn) 16.2%
CC1CCN(S(=O)(=O)c2ccc(NC(=O)c3ccncc3)cc2)CC1 7.49%
CCc1noc(C)c1C(=O)Nc1ccc(S(=O)(=O)N2CCCC(C)C2)cc1 (stereo not drawn) 10%
Cc1ccc(S(=O)(=O)n2nccc2-c2c(-c3ccc(Cl)cc3)noc2C)cc1 6.88%
O=C(O)c1ccc(NC(CSCc2ccc(F)cc2)C(=O)O)c([N+](=O)[O-])c1 (stereo not drawn) -4.05%
O=C(c1cc2ccccc2o1)N1CCC(N2CCC(C(=O)N3CCCC3)CC2)CC1 5.34%
COc1ccc(/C=C2\SC(=S)N(NS(=O)(=O)c3ccccc3)C2=O)c(OC)c1 11.9%
O=S(=O)(NCC1CCCO1)c1ccc(Cl)cc1 (stereo not drawn) 1.99%
O=C(c1cc([N+](=O)[O-])ccc1N1CCCC1)N1CCCCC1 1.67%
Cc1cc(-n2c(C)cc(C(=O)CN3C(=O)NC4(CCCCCC4)C3=O)c2C)no1 -2.03%
O=C1CC(c2ccccc2)CC(O)=C1C=Nc1ccc(O)cc1 (stereo not drawn) 30.3%
CC1(C)CC(=O)C(C=Nc2ccc(N)cc2)=C(O)C1 28.8%
Oc1c(C=Nc2ccccc2)sc2ccccc12 21.4%
O=C1CCCC(O)=C1C=Nc1cccc(C(F)(F)F)c1 2.45%
CC1(C)CC(=O)C(C=Nc2ccccc2)=C(O)C1 -6.01%
COc1ccc(N=CC2=C(O)CCCC2=O)cc1 18.6%
CCOC(=O)c1cnc(-n2nc(C)cc2C)nc1NCc1ccc2c(c1)OCO2 17.1%
Cc1ccc(C)c(NC(=O)c2cc(-c3ccccc3O)n[nH]2)c1 3.34%
O=C(NC1CCCC1)C1CCN(C(=O)NCc2ccccc2)CC1 8.69%
CC(=O)c1cc2c(cc1N(C(=O)c1ccco1)C(C(=O)NC1CCCC1)c1ccccc1F)OCO2 (stereo not drawn) 1.47%
C/C(=N\NC(=O)c1cc(C)[nH]n1)c1ccc(-c2ccccc2)cc1 5.47%
CC(C(=O)NC1CCCCC1)N1C(=O)C2C3C=CC(C3)C2C1=O (stereo not drawn) 3.95%
N#CC(C#N)=C1C=CC=CN1/C(=C\c1ccco1)C(=O)c1ccc(-c2ccccc2)cc1 28.2%
N#CC(C#N)=C1C=CC=CN1/C(=C\c1ccccc1)C(=O)c1cccs1 4.44%
COCCN(CCOC)S(=O)(=O)c1ccc(C(=O)NC2CCN(Cc3ccccc3)CC2)cc1 4.79%
CCOC(=O)N1CCN(Cc2cccs2)CC1 5.2%
O=C(O)[C@H](O)[C@@H](O)C(=O)O 3.59%
O=C(O)[C@@H](O)[C@H](O)C(=O)O 16.5%
Cc1c(O)ccc2c(=O)c(-c3nncn3-c3ccccc3)coc12 2.48%
COC(=O)c1ccc(-c2nc(O)c3cnccn23)cc1 4.33%
CSc1ccc(-c2nc(O)c3cnccn23)cc1 27.6%
O=C(NNC(=O)c1ccc(O)cc1O)c1ccc(-c2ccccc2)cc1 3.4%
OCC1CCCN(C(=S)Nc2ccc(Oc3ccccc3)cc2)C1 (stereo not drawn) 5.94%
CC1CCCN(C(=S)Nc2ccc(Nc3ccccc3)cc2)C1 (stereo not drawn) 14.1%
CN1CCN(c2nc3c(c(=O)n(C)c(=O)n3C)n2Cc2ccc(Cl)cc2)CC1 3.78%
CC(C)Sc1nc2c(c(=O)n(C)c(=O)n2C)n1Cc1ccc(Cl)cc1 3.02%
